Sampled rows, rich in hits. Any-hit rate of the full collection: about 7.4%.
SMN2 splice enh = increases expression of the SMN2 splice variant; 2.8% of 210,000 active; AID 1458; HEK293 SMN2-luciferase splicing reporter, luminescence, 30-36 h; Potency, µM (top dose mostly 46.1 µM), without a hit: at the top dose activity change, positive = activation, most hits filed as activators; note: % of control where 0% means no effect; nearly all actives have a fitted effect of over 55% in size
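qHTS luciferase splicing reporter: luminescence rises when SMN2 exon 7 is included in transfected HEK293 cells. Compound exposure lasted 30-36 h at 37C, with 4.5 mM final sodium butyrate as control, followed by a ONE-Glo read.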
NPC1 prom act = activates the NPC1 promoter | Huh7 NPC1 promoter luciferase reporter, 24 h | Potency, µM (titrated, usually from 9.22 µM), inactives show top-dose activation, hits mostly activators | 2.4% of 320,000 active | AID 485313; note: % of control where 0% means no effect; nearly all actives have a fitted effect of over 60% in size
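Huh7 cells stably carrying NPC1 promoter–luciferase, plated in Opti-MEM with 10% FBS for 2 h, were exposed to compound in DMSO for 24 h at 37 °C; luciferase reagent was added for 10 min and luminescence read.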
FLuc counter = inhibits or activates purified firefly luciferase, miR-21 counter-screen; P08659; Potency, µM (top dose mostly 57.5 µM), for inactives: at the top dose activity change, negative = inhibition, most hits filed as inhibitors; purified FLuc, Km substrates, luminescence inhibition; AID 588342; 6.9% of 360,000 active;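 note: plate controls were vehicle for no effect and reference inhibitor for full effect; nearly all actives have a fitted effect of over 55% in size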
Target sequence (P08659 whole entry, looked up): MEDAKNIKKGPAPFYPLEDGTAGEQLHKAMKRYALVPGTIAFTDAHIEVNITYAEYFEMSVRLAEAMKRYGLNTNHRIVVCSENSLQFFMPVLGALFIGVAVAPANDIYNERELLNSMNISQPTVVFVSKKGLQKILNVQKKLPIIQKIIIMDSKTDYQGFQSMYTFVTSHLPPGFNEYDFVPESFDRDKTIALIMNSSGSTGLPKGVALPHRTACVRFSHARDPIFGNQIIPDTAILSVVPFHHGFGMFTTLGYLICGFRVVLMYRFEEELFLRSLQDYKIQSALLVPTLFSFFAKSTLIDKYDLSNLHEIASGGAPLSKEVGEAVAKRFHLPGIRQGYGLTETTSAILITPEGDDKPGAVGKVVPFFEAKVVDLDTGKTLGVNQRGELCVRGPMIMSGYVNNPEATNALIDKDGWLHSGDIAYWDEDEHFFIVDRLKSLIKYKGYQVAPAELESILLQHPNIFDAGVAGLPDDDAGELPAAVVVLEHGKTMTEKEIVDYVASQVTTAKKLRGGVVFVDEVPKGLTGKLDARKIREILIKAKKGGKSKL
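Biochemical qHTS of compounds, final roughly 60 µM downward over six points, against 10 nM purified firefly luciferase using Km concentrations of substrates (10 uM D-luciferin, 10 uM ATP) in Tris acetate pH 7.5 buffer; luminescence output.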
ELG1 genotoxic = inducers of genotoxicity in HEK293T ELG1-luciferase cells; Potency, µM (titrated, usually from 46 µM), for the others: at the top dose activity change, positive = activation, most hits filed as activators; 1.3% of 330,000 active; HEK293T ELG1-luciferase reporter, luminescence, 16 h; note: % of control where 0% means no effect; nearly all actives have a fitted effect of over 60% in size
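DMSO vehicle served as control against compound-treated ELG1-luciferase HEK293T cells; exposure lasted 16 hr at 37 °C and 5% CO2, followed by ONE-Glo luminescence detection after 30 min.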
p53 reactivator = restores transcriptional activity of mutant p53 | H1299 p53-A138V BP100-luciferase reporter, luminescence, 24 h | Potency, µM (series often up to 92.2 µM), for inactives: at the highest dose activity change, positive = activation, most hits filed as activators | 0.063% of 320,000 active | AID 504706; note: % of control where 0% means no effect; nearly all actives have a fitted effect of over 45% in size
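p53-null H1299 cells stably carrying temperature-sensitive p53-A138V and a BP100-luciferase reporter were pinned with compounds (4-point, 1:5 series) and held 24 hrs at 37 deg C. Luminescence was read 10 min after detection reagent.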
Rab9 prom act = Rab9 promoter activation | Huh7 Rab9 promoter-luciferase reporter, luminescence, 24 h | Potency, µM (titrated, usually from 9.22 µM), for the others: at the highest dose activation, negative = inhibition, most hits filed as activators | 2.8% of 320,000 active; note: % of control where 0% means no effect; nearly all actives have a fitted effect of over 60% in size
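Huh7 reporter line, Rab9 promoter upstream of luciferase. Compound exposure 24 h at 37 °C in reduced-serum medium with 10% FBS. Read-out: luminescence.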
Numbers without * were called inactive; ? = inconclusive; · = no result given; [ ] = remark or other dose. Calls come from the whole dose curve; as a rule, active = well fitted curve in the direction sought with a large enough effect; inconclusive = small, poorly fitted or top-dose-only effect, or another doubt; inactive = no such curve, though single readings can be large; an effect the other way counts as inactive or inconclusive. Potency is the fitted concentration of half-maximal effect.

SMILES | SMN2 splice enh | NPC1 prom act | FLuc counter | ELG1 genotoxic | p53 reactivator | Rab9 prom act
Cc1ccc(C(=O)NC(c2ccccc2)C(Cl)Cl)cc1 (centres undefined) | -14.6% | 0.1% | 21.3µM* | -0.1% | ? | -1.4%
O=C(O)C1CC(=O)N(c2ccc(OCc3ccc(Cl)cc3Cl)cc2)C1 (centres undefined) | 9.7% | -2.0% | 16.9µM* | 2.3% | -4.5% | -5.2%
CC(C)Nc1ncnc2c1cnn2-c1ccccc1 | 0.631µM* | 1.41µM* | 2.39µM* | ? | · | 0.355µM*
O=C(c1ccc2c(c1)N(Cc1ccc(F)cc1)C(=O)c1ccccc1S2(=O)=O)N1CCCCCC1 | -3.0% | · | -3.7% | · | · | ·
CCOc1ccccc1NC(=O)C(=O)NCCc1sc(-c2cccc(F)c2)nc1C | · | · | 3.9% | · | · | ·
O=C(COC(=O)c1ccco1)NCc1ccc(Cl)cc1Cl | · | · | · | -0.4% | -1.8% | ·
COc1ccc(N(CC(C)C)S(=O)(=O)c2nnc(NC(=O)c3ccco3)s2)cc1 | · | 1.7% | -1.2% | -5.1% | -4.7% | -2.9%
CCn1c(SCC(=O)Nc2ccc3c(c2)oc2ccccc23)nnc1-c1ccc(N)cc1 | -12.9% | -5.0% | 2.69µM* | -9.2% | -3.0% | 3.6%
COc1cccc(CN2c3ccccc3-c3nc(SCC(=O)Nc4cccc(C)c4)ncc3S2(=O)=O)c1 | -2.5% | · | -8.2% | · | · | ·
Nc1c(Cl)ncnc1N/N=C/c1ccccn1 | -81.4% | -0.4% | ? | 4.11µM* | ? | 0.6%
CCOC(=O)C1(CCc2ccccc2)CCN(C2Cc3ccccc3C2)CC1 | · | ? | 15.1µM* | -20.6% | 3.0% | ?
Cc1ccc(-c2nnc(COC(=O)c3cccs3)o2)cc1 | · | ? | 6.75µM* | ? | · | 20.9%
FC(F)(F)c1ccccc1-c1nccc(NCc2ccccc2)n1 | -11.9% | · | · | · | · | ·
Cc1cccc(Nc2nnc(SCC3CCCCO3)s2)c1 (centres undefined) | 20µM* | 3.98µM* | 5.36µM* | 11.9% | ? | 2.82µM*
CC[n+]1c(/C=C/c2ccc(N(C)C)cc2)ccc2ccccc21 | -115.9% | -28.4% | ? | 2.9% | 25.6% | -51.0%
Cc1cnc(NC(=O)c2c(Cl)cnn2C)s1 | · | -4.2% | 1.2% | 5.0% | 3.5% | -1.6%
O=C(COC(=O)c1ccc(Br)cc1)NCCc1ccccc1 | 5.6% | -0.4% | 3.1% | -1.7% | 6.1% | 1.4%
Cc1ccc(-c2nc3ncccn3c2Nc2ccc3c(c2)OCCO3)cc1 | -1.3% | 0.1% | ? | 13.6% | 11.1% | 0.2%
O=C(Nc1ccc2oc(-c3cccnc3)nc2c1)c1cccnc1 | -10.4% | 11.7% | ? | 2.7% | 0.1% | 17.0%
COC(=O)c1ccccc1NC(=O)COC(=O)c1ccccc1N=Nc1ccc(N(C)C)cc1 | ? | 2.0% | 12µM* | 0.9% | ? | 17.0%
CCCCn1nc2cc(C(=O)NCCc3cccs3)ccc2c1OCC | 9.1% | ? | -14.9% | 4.5% | 8.1% | 21.5%
N#Cc1ccccc1OCC(=O)N1CCN(S(=O)(=O)c2ccc(Cl)cc2)CC1 | · | -6.0% | · | -0.2% | 8.1% | 1.5%
O=C(Nc1ccc(CN2CCOCC2)cc1)c1ccc(Cl)cc1 | · | ? | 16.9µM* | ? | ? | ?
Cc1cccc2sc(NC(=O)CSCc3ccccc3)nc12 | -2.0% | -1.6% | -18.8% | -2.6% | 0.0% | -4.7%
CCCCC/C=C\C/C=C\C/C=C\C/C=C\CCCCCC(=O)NC(C)C(=O)O (centres undefined) | 5.9% | · | · | · | · | ·
SMILES | SMN2 splice enh | NPC1 prom act | FLuc counter | ELG1 genotoxic | p53 reactivator | Rab9 prom act
CCN1CCN(c2ncnc3c2cnn3-c2ccc(Cl)cc2)CC1 | · | 1.58µM* | 6.01µM* | ? | 17.5% | 1.78µM*
CC1(C)S[C@@H]2[C@H](NC(=O)[C@@H](N)c3ccccc3)C(=O)N2[C@H]1C(=O)O[C@H]1OC(=O)c2ccccc21 | -12.8%[20.6 µM] | · | · | · | · | ·
COc1cc2c(cc1OC)CN(c1ccc([N+](=O)[O-])cc1Cl)CC2 | -37.4% | -7.2% | -10.5% | 9.8% | -8.1% | -3.5%
COc1ccc(NC(=O)c2cccc(OC(F)F)c2)cc1Cl | ? | 3.55µM* | 10.7µM* | 5.8µM* | 10.9% | 2.24µM*
Oc1ccc(Br)cc1-c1cc(-c2ccccc2Cl)[nH]n1 | · | -4.2% | ? | -0.4% | 5.2% | -8.0%
COc1ccc(N=C2NC(=O)/C(=C/c3ccc(O)c(OC)c3)S2)cc1 | -13.8% | -4.9% | ? | 12.2% | -3.7% | -2.0%
CCOc1ccc(N(CC)C(=O)CCS(=O)(=O)c2cccc3nonc23)cc1 | · | -2.4% | -0.2% | -2.2% | -3.0% | -1.3%
COc1cccc(CNC(=O)N2CCC(CN3CCC(C)CC3)CC2)c1 | · | · | -0.9% | · | · | ·
CCOc1cc(/C=N/Nc2ncnc(Cl)c2N)ccc1O | 23.0% | 16.1% | 10.7µM* | ? | 21.5% | 22.2%
Cc1ccc(SCc2ccc(C(=O)N3CCCC3)cc2)cc1 | ? | 24.7% | 16.9µM* | 13.4% | 7.0% | ?
CCOC(=O)c1sc2nc3c(cc2c1N)COC(C)(CC)C3 (centres undefined) | 10µM* | 0.794µM* | 1.35µM* | ? | 25.6% | 0.794µM*
O=C(O)CCC(=O)Nc1nc2ccccc2s1 | -10.3% | -5.2% | -13.4% | -0.2% | -0.9% | -4.1%
Cc1cc(C)c2oc(-c3ccc(C)c(NC(=S)NC(=O)c4cccs4)c3)nc2c1 | -42.6% | 3.2% | ? | 10.8% | ? | 4.4%
O=C(Nc1cc(S(=O)(=O)N2CCOCC2)ccc1Cl)c1cc2ccccc2o1 | · | -6.2% | · | -1.5% | 7.7% | 1.9%
O=C(Nc1ccc(F)cc1)N1CCc2ccccc2C1 | · | 3.98µM* | 23.9µM* | ? | 12.3% | ?
CCc1c(C)nc2nncn2c1Nc1ccc(Cl)cc1 | -25.0% | · | 0.1% | · | · | ·
CCN(CC)C(=O)c1cc2sc3ccccc3c2s1 | 25.1% | 2.82µM* | 9.53µM* | ? | ? | 3.16µM*
Cc1nc(Nc2ccc(C(=O)O)cc2)sc1-c1ccccc1 | · | 1.26µM* | 0.169µM* | ? | -8.8% | ?
CCc1ccc(C(=O)c2cn(CC(=O)NCCc3ccc(OC)c(OC)c3)c3nc(C)ccc3c2=O)cc1 | · | · | -13.1% | · | · | ·
N#C/C(=C/c1ccc(N2CCCCC2)cc1)c1cccc(F)c1 | ? | 3.98µM* | 5.36µM* | 18.4µM* | ? | 3.16µM*
Cc1csc(NC(=O)Cc2ccccc2Cl)n1 | · | ? | 16.9µM* | ? | 17.2% | 5.01µM*
O=c1c2cccnc2[nH]c(=S)n1CCCN1CCN(c2ccc(F)cc2)CC1 | 7.94µM* | 1.5% | -1.3% | 10.2% | 12.1% | 0.0%
COc1ccc(-c2cc(C(=O)Nc3ccc(S(=O)(=O)Nc4onc(C)c4C)cc3)c3ccccc3n2)cc1OC | · | 8.2% | 13.5µM* | 1.6% | 1.4% | 8.9%
COc1ccc(C(=O)NCC(=O)c2ccccc2)cc1 | · | 2.82µM* | 12µM* | 9.2µM* | 2.7% | 3.55µM*
Cc1cccc(/C=C2\CCC(=C3SCCCS3)C2=O)c1 | ? | 0.316µM* | 0.0849µM* | ? | ? | 0.0891µM*

Screens deposited in PubChem by National Center for Advancing Translational Sciences (NCATS).
